esBAF inh: blocks esBAF chromatin remodeling in mouse ES cells; Bmi1-luciferase knock-in reporter, 24 h; 100% = twice the neutral-well signal; actives 2% (n = 350,000); reporter increase, % at 12.5 µM; AID 602393; in the data active means activation above about 40%; inconclusive means no clear call, values can overlap the other calls;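 further: a rise in the Bmi1 reporter signal indicates esBAF inhibition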
MITF act: activators of MITF-driven TRPM1 promoter activity in SK-MEL-5 cells. SK-MEL-5 TRPM1-promoter luciferase, 24 h; % of positive control, neutral wells = 0. activation, % at 12.5 µM. actives 0.75% (n = 300,000). AID 588334;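 active means mean activation of at least 80% with every replicate also reaching 80%; inconclusive means mean reaches 80% but some replicate falls short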
Wnt bcat act: activators of Wnt/beta-catenin signaling | Wnt/beta-catenin reporter cell assay, activator, plate reader | activation, % at 9.35 µM | actives 1.2% (n = 300,000) | AID 743398; in the data active means activation above about 30%, passing the limit was not always enough; inconclusive means no clear call, values can overlap the other calls
Statin myotox sup: suppressors of simvastatin-induced myotoxicity in C2C12 myotubes. actives 0.78% (n = 330,000). rescue of ATP level, % at 7.49 µM. ATP luminescence, 48 h; scaled: DMSO 0, geranylgeraniol control 100;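 active means mean ATP rescue above about 67%, or every replicate alone reaching that limit, limit read from the data, passing the limit was not always enough; inconclusive means no clear call, values can overlap the other calls; inactive means mean under the limit and some replicate under it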;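 further: myotubes were challenged with 10 µM simvastatin during compound exposure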
Hits are given with their value; – = inactive; ? = inconclusive; · = no result given. An excerpt weighted towards active compounds, which were near 3% of everything screened.

SMILES	esBAF inh	MITF act	Wnt bcat act	Statin myotox sup
O=C(Nc1ccc(NC(=O)c2cccs2)cc1)c1ccccc1	48	–	–	–
CC(C)CC(c1nnnn1C1CCCCC1)N1CCN(c2ncccn2)CC1 (stereo unspecified)	–	–	–	–
CN1CCN(C(=O)C[C@@H]2C=C[C@H](NC(=O)Cc3ccccn3)[C@@H](CO)O2)CC1	–	·	·	–
CC(C)(C)n1nnnc1C(c1cccnc1)N1CCN(c2ccccc2F)CC1 (stereo unspecified)	–	–	·	120
COc1ccc(Nc2nc(-c3ccc(OC)cc3)cs2)cc1	·	94.5	–	·
O=C(CSc1nnc2ccccn12)N1CCc2ccccc21	53	–	34	–
O=C(CC1CC1)Nc1ccc2c(c1)[C@H]1C[C@@H](CC(=O)NC3CCCC3)O[C@H](CO)[C@H]1O2	–	·	·	–
COc1ccc(-c2noc(-c3ccco3)n2)cc1OC	·	?	50	·
CC(=O)CC1(O)C(=O)N(Cc2ccccc2)c2ccccc21 (stereo unspecified)	–	–	43	–
Cc1cc(NC(=O)COC(=O)C2CCN(S(=O)(=O)c3ccc(Cl)cc3)CC2)no1	–	·	–	·
CC[C@H]1c2[nH]c3ccc(C(C)C)cc3c2[C@@H]2CCN3C(=O)CCC[C@H]1[C@H]23	–	–	–	–
COc1ccc(Oc2ccc(C(F)(F)F)cc2N)cc1	43	–	–	–
CCCCn1c(SCc2ccccn2)nc2c1c(=O)n(C)c(=O)n2C	–	–	–	117
CCCCOC(=O)Nc1ccc2c(C)cc(=O)oc2c1	67.7	·	59.4	–
CC(/C=N/NC(=O)c1cccs1)=C\c1ccccc1	–	98.5	–	–
Fc1cc(F)c2nc(N3CCCCC3)sc2c1	66	–	–	–
CO[C@@H]1CC[C@@H]2CCOc3ccc(C#N)cc3C(=O)N(C)CCCC(=O)N(C)C[C@H]1O2	–	·	·	–
Cc1noc(C)c1S(=O)(=O)Nc1ccc2c(c1)C(=O)N([C@H](C)CO)C[C@H](C)[C@H](CN(C)S(=O)(=O)c1ccccc1)OCCCC[C@@H](C)O2	–	·	·	·
CCCNC(=O)Nc1ccc2c(c1)C(=O)N(C)C[C@H](OC)[C@@H](C)CN(Cc1ccncc1)[C@@H](C)CO2	–	·	·	–
CN(C(=O)CSc1ncnc2ccccc12)C1CCCCC1	86	104	–	–
CCCC(=O)OCC(=O)Nc1ccc(N=Nc2ccccc2)cc1	·	–	51	·
O=S(=O)(Cc1ccccc1)NCC[C@@H]1CC[C@H](NS(=O)(=O)c2ccc(F)cc2)[C@H](CO)O1	–	·	·	–
CC(=O)Nc1ccc(-c2cc3ccccc3o2)cc1	–	·	56	–
COC(=O)C(Cc1c[nH]c2ccccc12)NC(=O)c1ccccc1Br (stereo unspecified)	53	·	–	–
CC(=O)N1c2ccc(S(=O)(=O)NCCC(=O)NCc3ccc(F)cc3)cc2CC1C (stereo unspecified)	–	–	–	87
SMILES	esBAF inh	MITF act	Wnt bcat act	Statin myotox sup
COc1ccc(C(=O)C(OC(=O)c2ccccc2Cl)c2ccccc2)cc1 (stereo unspecified)	·	–	·	·
Cc1ccc(S(=O)(=O)Nc2ccc3c(c2)C(=O)N([C@@H](C)CO)C[C@H](C)[C@H](CN(C)C(=O)NC(C)C)OCCCC[C@H](C)O3)cc1	–	·	·	·
O=C(c1ccco1)N1CCN(Cc2c(Cl)cccc2Cl)CC1	59	–	–	–
Cc1c(C(Nc2ccccn2)c2ccccc2)c(=O)n(-c2ccccc2)n1C (stereo unspecified)	–	–	–	81
Cc1occc1-c1nnc(SCC(=O)Nc2ccccc2)n1Cc1ccccc1	46	–	·	–
C[C@@H]1CN([C@H](C)CO)C(=O)CCCn2nncc2CO[C@@H]1CN(C)Cc1ccc2c(c1)OCO2	–	·	·	–
COc1ccc(S(=O)(=O)n2ccc(-c3cnc(-c4ccccc4)s3)n2)cc1	–	–	41	–
Fc1ccccc1N=C1NN=C(c2ccccc2)CS1	53	–	–	–
O=C(C[C@H]1CC[C@@H]2[C@H](COC[C@@H](O)CN2S(=O)(=O)c2ccc(Oc3ccccc3)cc2)O1)Nc1ccccc1	–	·	·	–
O=C(C[C@@H]1C[C@H]2c3cc(NS(=O)(=O)c4ccccc4)ccc3O[C@H]2[C@@H](CO)O1)NCC1CC1	–	·	·	–
CN1CCCN(C(=O)c2ccc(Br)s2)CC1	–	–	–	–
O=C(N[C@@H]1CC[C@@H](CC(=O)N2CCCCC2)O[C@H]1CO)c1cccc(F)c1	–	·	·	–
Cc1ccc(C)c(NC(=O)C2CC=CCC2C(=O)O)c1 (stereo unspecified)	–	–	·	–
CC(=O)NCCn1c(SCc2cc(=O)n3cc(Cl)ccc3n2)nc2ccccc2c1=O	–	–	–	75.3
COc1ccc(NC(=O)N(C)C[C@@H]2OCCCC[C@H](C)Oc3ccc(NC(=O)Nc4ccc(F)cc4)cc3C(=O)N([C@H](C)CO)C[C@@H]2C)cc1	–	·	·	·
N#Cc1cc(C#N)c(N2CCN(c3ccccn3)CC2)nc1N	·	98	–	·
O=C(CC1C(=O)NCCN1C(=O)c1ccc([N+](=O)[O-])cc1)Nc1ccc(F)cc1 (stereo unspecified)	–	–	–	101
COc1cccc(CNC(=O)C[C@@H]2C=C[C@@H](NC(C)=O)[C@H](CO)O2)c1	–	·	·	–
COc1ccc(CN(C)C[C@H]2OCCCC[C@@H](C)Oc3ccc(NS(C)(=O)=O)cc3C(=O)N([C@H](C)CO)C[C@H]2C)cc1	–	·	·	–
CN(C)c1cccc(C(=O)OCC(=O)N(Cc2ccccc2)C2CCS(=O)(=O)C2)c1 (stereo unspecified)	46	–	–	–
NC(=O)C1CCN(c2nc(-c3cccs3)cs2)CC1	47.3	?	·	–
C/C=C/c1cnc2c(c1)C(=O)N([C@@H](C)CO)C[C@@H](C)[C@@H](CN(C)C(=O)NC1CCCC1)O2	–	·	·	–
C[C@@H]1CN([C@H](C)CO)C(=O)c2cccc(NS(=O)(=O)c3ccccc3)c2O[C@@H]1CN(C)C(=O)Nc1ccc(F)cc1	–	·	·	–
CCOc1ccc(NC(=O)c2nsc(Cl)c2Cl)cc1	–	–	54	–
Cc1ccc(SCn2nnc3ccccc3c2=O)c(C)c1	·	110	–	·
SMILES	esBAF inh	MITF act	Wnt bcat act	Statin myotox sup
Cc1ccnc(NC(=O)c2cc3cc(F)ccc3s2)c1	–	–	38	–
C[C@@H]1CN([C@@H](C)CO)C(=O)c2cc(NS(=O)(=O)c3cn(C)cn3)ccc2O[C@@H](C)CCCCO[C@@H]1CN(C)C(=O)c1ccncc1	–	·	·	·
CNc1nc(-c2ccc(Cl)cc2)cs1	52	?	·	–
Cc1noc(C)c1S(=O)(=O)Nc1ccc2c(c1)C(=O)N([C@@H](C)CO)C[C@H](C)[C@H](CN(C)Cc1ccccc1)OCCCC[C@@H](C)O2	–	·	·	·
COc1ccccc1NC1=C(Cl)C(=O)N(c2ccccc2)C1=O	·	–	·	·
CN1C(=O)c2cc(NC(=O)C3CCCCC3)ccc2OC[C@H]2O[C@@H](CC(=O)NCc3ccccc3F)CC[C@@H]21	–	·	·	–
